Results filed as inconclusive are left out. The source made the active and inactive calls. The call rests on the fitted dose curve; in most records, active means well fitted curve in the direction sought with a large enough effect in the signal ratio, with a control signal flat (not every such curve was filed as active); inconclusive means small, poorly fitted or top-dose-only effect, or effect the other way, or a change in a side signal; inactive means no such curve, though single readings can be large or run the other way; the % refers to the signal ratio.
These compounds were tested against Tyrosine-protein phosphatase non-receptor type substrate 1 (Homo sapiens) + Leukocyte surface antigen CD47 (Homo sapiens) (UniProt P78324+Q08722) (assay: CD47-SIRPalpha protein protein interaction - LANCE assay qHTS validation (AID 1347057)). Details: Recombinant CD47-His / biotin-SIRPalpha, TR-FRET ratio; series mostly up to 38.3 µM.
Sequence of Tyrosine-protein phosphatase non-receptor type substrate 1 (Homo sapiens) + Leukocyte surface antigen CD47 (Homo sapiens) (P78324 whole entry, looked up, the tested form may be a part): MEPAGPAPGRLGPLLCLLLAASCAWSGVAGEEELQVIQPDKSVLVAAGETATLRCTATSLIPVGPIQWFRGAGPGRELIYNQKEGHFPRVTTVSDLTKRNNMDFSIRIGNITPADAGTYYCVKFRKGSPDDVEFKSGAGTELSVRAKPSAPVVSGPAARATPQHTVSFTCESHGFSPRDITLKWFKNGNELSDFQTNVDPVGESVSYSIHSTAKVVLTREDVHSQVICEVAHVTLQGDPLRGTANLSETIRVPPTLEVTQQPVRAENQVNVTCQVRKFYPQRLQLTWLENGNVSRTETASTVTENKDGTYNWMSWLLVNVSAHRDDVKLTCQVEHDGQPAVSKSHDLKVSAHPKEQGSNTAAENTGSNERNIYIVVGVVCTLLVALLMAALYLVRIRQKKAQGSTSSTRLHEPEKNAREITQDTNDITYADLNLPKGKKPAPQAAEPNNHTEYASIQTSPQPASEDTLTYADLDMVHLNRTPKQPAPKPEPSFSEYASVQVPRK
Sequence of Tyrosine-protein phosphatase non-receptor type substrate 1 (Homo sapiens) + Leukocyte surface antigen CD47 (Homo sapiens) (Q08722 whole entry, looked up, the tested form may be a part): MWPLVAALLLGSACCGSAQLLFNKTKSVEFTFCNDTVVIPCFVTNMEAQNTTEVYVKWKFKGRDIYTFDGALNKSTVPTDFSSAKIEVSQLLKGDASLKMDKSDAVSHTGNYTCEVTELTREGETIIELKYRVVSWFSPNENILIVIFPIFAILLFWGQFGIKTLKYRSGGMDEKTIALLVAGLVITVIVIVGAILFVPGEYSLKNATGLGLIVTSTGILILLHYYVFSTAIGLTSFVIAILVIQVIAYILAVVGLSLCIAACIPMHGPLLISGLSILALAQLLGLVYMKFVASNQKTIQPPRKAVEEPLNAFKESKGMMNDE
Description: SIRPalpha is a myeloid cell expressed immunomodulatory receptor that binds the tumor expressed immune checkpoint CD47. Therapeutic disruption of this interaction leads to immune-mediated tumor rejection. This assay was used to quantitate CD47-SIRPalpha binding biochemically and evaluate chemical libraries for novel CD47-SIRPalpha inhibitors. To recapitulate the biological interaction of CD47 and SIRPalpha, we designed expression constructs to produce their recombinant, soluble, extracellular interaction domains. CD47 was produced with an N-terminal 6His tag. SIRPalpha was produced with an N-terminal Avi-Tag for site-specific biotin incorporation. The CD47-SIRPalpha interaction was measured by TR-FRET using affinity tag linked reagents (anti-6His-Eu donor and streptavidin-APC acceptor). SIRPalpha without biotin incorporation was used as a positive control inhibitor.
PROTOCOL TABLE (as described by Miller, T. et al. 2019)
SEQUENCE No. (e.g., 1, 2, 3, etc.); […] (e.g., Cells, Incubation, Reagent, etc.); VALUE and DESCRIPTION.
1a. Reagent. 3 uL CD47-His (12.5 nM) and Anti-His Eu Donor reagent (3 nM) added to respective wells in Assay buffer; white/solid bottom high base, med bind 1536-well plates (Greiner 789075)
1b. Reagent. 2 uL Assay buffer negative control for background fluorescence
2. Reagent. 23 nL library compounds (7-pt, 1:4 intraplate titration series) or DMSO control transferred by Pin Tool
3. Centrifuge. Centrifuge plate for 30 s at 1000 RPM
4. Incubation.#Incubate reagents at room temperature for 30 min, protected from light
5. Reagent. 2 uL SIRPalpha-biotin (100 nM) in Assay buffer
6. Incubation.#Incubate reagents at room temperature for 30 min, protected from light
7. Reagent. 1 uL SAV-APC (26 nM) acceptor reagent added to respective wells
8. Centrifuge. Centrifuge plate for 30 s at 1000 RPM
9. Incubation. Incubate reagents at room temperature for 30 min, protected from light
10. Detector. Measure Top TR-FRET on EnVision (Eu/APC filter set); calculate ratio Ch1/Ch2
1. Assay buffer composition.#Phosphate buffered saline (PBS; 10 mM Phosphate, 137 mM NaCl, and 2.7 mM KCl; pH 7.4), 0.05% IGEPAL CA-630
2. 23nL of […] library compounds (7 plates) or DMSO vehicle control transferred to 9 Greiner white/solid bottom high base, TC plates in 7 interplate 1:5 titrations (see Yasgar, A. et al. 2008) with Pintool. Two of the 9 plates are DMSO-only in compound field at beginning and end of compound library-treated plates.
10. Detector settings#Mirror = LANCE/DELFIA Dual Enh; Ex. Filter = UV2[TRF] 320; Em. Filter = APC 665; 2nd Em. Filter = Europium 615; Measurement h = 6.5; Ex. light (%) = 100; Delay = 60 us; Window t = 100 us; No. Seq. windows = 1; Time between flashes = 2000us; No. of flashes = 100; No. of flashes for 2nd detector = 100; Calculation: "Ratio Ch1/Ch2"

SMILES	outcome
NC(CCP(=O)(O)O)C(=O)O (stereo not given)	inactive
Oc1ccc2c3c1O[C@H]1c4[nH]c5c(c4C[C@@]4(O)[C@@H](C2)N(CC2CC2)CC[C@]314)C[C@@]1(O)[C@H]2Cc3ccc(O)c4c3[C@@]1(CCN2CC1CC1)[C@H]5O4	inactive
C[N+]1(C)C2CCC1CC(OC(=O)C(CO)c1ccccc1)C2 (stereo not given)	inactive
O=C(N[C@H]1CN2CCC1CC2)c1ccc(Cl)cc1	inactive
CCCN1CCC[C@H](c2cccc(O)c2)C1	inactive
NC(=NCCC[C@H](N)C(=O)O)N[N+](=O)[O-]	inactive
C[C@@H](N)Cc1cnc[nH]1	inactive
NC1CC1c1ccccc1 (stereo not given)	inactive
c1ccc(CCCN2CCN(CCOC(c3ccccc3)c3ccccc3)CC2)cc1	inactive
COc1cc(C(O)CN)ccc1O (stereo not given)	inactive
S=C(NC1CCCCC1)N1CCC(c2cnc[nH]2)CC1	inactive
c1ccc2sc(C3(N4CCCCC4)CCCCC3)cc2c1	inactive
C[C@]12N[C@H](Cc3ccccc31)c1ccccc12	inactive
CCCN1CCO[C@@H]2c3cc(O)ccc3OC[C@H]21	inactive
NC(N)=NOCCC(N)C(=O)O (stereo not given)	inactive
CNCCc1c[nH]c2ccc(O)cc12	inactive
CC[C@@H](C(N)=O)N1CCCC1=O	inactive
CCCN(CCC)C1CCc2ccc(O)cc2C1 (stereo not given)	inactive
CC(C)NC(C)Cc1ccc(I)cc1 (stereo not given)	inactive
CC(C)Oc1cccnc1N(C)C1CCN(Cc2ccccc2)CC1	inactive

SMILES	outcome
NCCc1c[nH]c2ccc(O)cc12	inactive
Cn1cnc(CCN)c1	inactive
C/C=C(/C)C(=O)O[C@H]1C(C)=C2[C@H]([C@@H]1OC(=O)CCCCCCC)[C@@](C)(OC(C)=O)C[C@H](OC(=O)CCC)[C@@]1(O)[C@H]2OC(=O)[C@@]1(C)O	inactive
CC[C@@]1(O)C(=O)OCc2c1cc1n(c2=O)Cc2cc3ccccc3nc2-1	inactive
C#CCOC(=O)C1=CCCN(C)C1	inactive
C[C@]12CCC3C(CC[C@H]4C[C@H](O)CC[C@]34C)C1CC[C@@H]2C(=O)CO (stereo not given in full)	inactive
NCCc1c[nH]c2ccccc12	inactive
C[N+](C)(C)CC(=O)O	inactive
C[C@@H]1O[C@H](C[N+](C)(C)C)C[C@H]1O	inactive
CNCCc1ccc(O)c(O)c1	inactive
CN1C2CCC1CC(OC(=O)c1cc(Cl)cc(Cl)c1)C2 (stereo not given)	inactive
CC1=NN=C(c2ccc(N)cc2)c2cc3c(cc2C1)OCO3	inactive
O=C1CCCN1CC#CCN1CCCC1	inactive
NC1CCc2cc(O)c(O)cc2C1 (stereo not given)	inactive
O=C(O)Cc1cnc[nH]1	inactive
NC(CP(=O)(O)O)C(=O)O (stereo not given)	inactive
C=CCN1CC[C@]23CCCCC2[C@H]1Cc1ccc(O)cc13 (stereo not given in full)	inactive
COc1ccc2c(c[n+](C)c3c4cc5c(cc4ccc23)OCO5)c1OC	inactive
CCCN(CCC)[C@@H]1CCc2ccc(O)cc2C1	inactive
CC(Cc1ccc(O)cc1)NCC(O)c1cc(O)cc(O)c1 (stereo not given)	inactive

— PubChem BioAssay (NCATS)
